Test results as given in PubChem BioAssay AID652189 (Johns Hopkins Ion Channel Center, 2013).
The whole screen tested about 2,300 compounds, of which about 900 (39%) were called active.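 How the source made its calls: active means mean duplicate percent inhibition, scaled so buffer wells are 0 and the reference blocker 100, over three buffer SD above buffer mean; inactive means the rest.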 Only a sample is shown.

Each compound was assayed against Anoctamin-1 (Mus musculus) (UniProt Q8BHY3) (assay: blockers of mouse ANO1 channel, retest – cell-based, re-confirmation, confirmation (AID 652189)). Conditions: HEK293 TMEM16A/YFP-H148Q, iodide quench fluorescence, at 10 µM, ionomycin added to raise cell calcium; stronger effect = higher value.
Sequence of Anoctamin-1 (Mus musculus) (Q8BHY3 whole entry, looked up): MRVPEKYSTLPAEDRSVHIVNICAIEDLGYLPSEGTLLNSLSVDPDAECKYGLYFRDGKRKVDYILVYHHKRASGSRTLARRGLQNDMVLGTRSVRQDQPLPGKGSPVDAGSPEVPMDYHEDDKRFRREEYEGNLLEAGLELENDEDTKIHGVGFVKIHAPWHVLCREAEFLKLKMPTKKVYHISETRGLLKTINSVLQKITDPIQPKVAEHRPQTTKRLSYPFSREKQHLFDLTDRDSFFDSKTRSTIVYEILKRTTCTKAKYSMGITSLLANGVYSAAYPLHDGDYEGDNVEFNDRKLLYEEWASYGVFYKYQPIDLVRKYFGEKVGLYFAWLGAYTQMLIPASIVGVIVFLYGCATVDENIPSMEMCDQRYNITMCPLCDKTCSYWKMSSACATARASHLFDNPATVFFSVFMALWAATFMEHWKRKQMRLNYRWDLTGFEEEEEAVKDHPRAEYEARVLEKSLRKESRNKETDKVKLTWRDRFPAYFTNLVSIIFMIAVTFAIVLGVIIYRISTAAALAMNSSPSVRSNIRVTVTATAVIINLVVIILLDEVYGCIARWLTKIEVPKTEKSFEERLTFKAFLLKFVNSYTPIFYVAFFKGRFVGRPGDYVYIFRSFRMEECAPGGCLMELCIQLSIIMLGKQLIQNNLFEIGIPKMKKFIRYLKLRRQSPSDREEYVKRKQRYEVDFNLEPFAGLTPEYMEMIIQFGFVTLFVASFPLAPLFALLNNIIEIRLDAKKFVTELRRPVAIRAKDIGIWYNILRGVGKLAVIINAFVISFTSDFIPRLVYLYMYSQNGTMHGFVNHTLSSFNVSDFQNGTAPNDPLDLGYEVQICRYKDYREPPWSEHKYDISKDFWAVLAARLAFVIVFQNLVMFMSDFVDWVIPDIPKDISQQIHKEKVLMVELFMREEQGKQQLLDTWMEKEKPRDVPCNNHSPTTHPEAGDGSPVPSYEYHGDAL

inhibition, inactive:
O=c1cc(C(F)(F)F)[nH]c(=O)n1C1CCCCC1
CSc1nnc2c(n1)OC(c1ccsc1)N(C(C)=O)c1ccccc1-2 (configuration not stated)
O=C1c2ccccc2C(Nc2ccc3c(c2)OCCO3)N1Cc1ccco1 (configuration not stated)
Cn1c(CCN2CCCCCC2)nc2cc(NC(=O)Nc3ccccc3)ccc21
O=C(N/N=C/c1cc(Cl)cc([N+](=O)[O-])c1O)C(O)(c1ccccc1)c1ccccc1
CCCCn1ccnc1C(=O)c1cccc(S(=O)(=O)N2c3ccccc3CC2C)c1 (configuration not stated)
COc1ccc(Cl)cc1NC(=O)CCS(=O)(=O)c1cc2c(cc1C)NC(=O)CO2
CCn1nccc1C(=O)Nc1ccc(S(=O)(=O)NC23CC4CC(CC(C4)C2)C3)cc1
CC(C)CNC(=S)NNC(=O)c1nn(C)cc1Cl
Fc1ccc(CSc2nnc(-c3cc4c(s3)-c3ccccc3CC4)o2)cc1
Cc1ccc(C)c(N2CCN(S(=O)(=O)c3ccc4c(c3)oc(=O)n4C)CC2)c1
CCOC(=O)c1cccc(NC(=O)CCn2nnc3ccccc32)c1
CC(NC(=O)c1ccco1)C(=O)Nc1nc(-c2ccccn2)cs1 (configuration not stated)
Cc1cccc(N=Nc2c(O)[nH]c3ccc(F)cc23)c1
O=C(NC(=S)Nc1ccccc1C(=O)O)c1ccc(-c2ccc(Br)cc2)o1
CCCC(=O)Nc1ccccc1N1CCN(C(=O)c2ccccc2)CC1
CCOC(=O)C1=C(CN2CCc3ccccc32)NC(=O)NC1c1cccc([N+](=O)[O-])c1 (configuration not stated)
CCCCNC(=O)CSc1nc2n[nH]c(C)c2c(=N)n1-c1cccc(Cl)c1C
O=S1(=O)CCN(Cc2ccccc2Cl)CC1
Cc1ccc(-n2[nH]c(C)c(/C=N/N3C(=O)c4cccc5cccc(c45)C3=O)c2=O)cc1
CCC(=O)Nc1ccc2nc(C)n(Cc3ccccc3Cl)c(=O)c2c1
Cc1ccc(C)c(N2CCN(C(=O)CCCCn3c(=O)[nH]c4ccccc4c3=O)CC2)c1
Cc1ccc(-c2csc(-c3c[nH]c4ccccc34)n2)cc1
Cc1ccc(N2C(=O)S/C(=C/c3cn(C)c4ccccc34)C2=O)cc1
Cc1ccc(C(=O)O)cc1-c1ccc(/C=C2\SC(=O)N(CC(=O)Nc3ccc4c(c3)OCO4)C2=O)o1
Cc1cc(C)cc(NS(=O)(=O)c2ccc(Oc3ncc(C(F)(F)F)cc3Cl)cc2)c1
C=C(C)Cn1c(C)cc(C)c(S(=O)(=O)c2ccccc2C)c1=O
S=C(NCc1cccs1)Nc1ccc(Cl)cc1
COc1ccc(-c2nc(CCNC(=O)c3ccc(Br)o3)cs2)cc1
CN(Cc1cccnc1)C(=O)c1cc(COc2ccc3ncccc3c2)on1
Cc1nc(SCC(=O)N2CCc3ccccc3C2)c2c(C)c(C)sc2n1
N#Cc1nc(COc2ccc(-c3ccccc3)cc2)oc1NCc1cccnc1
Cc1nc(CNS(=O)(=O)c2ccc(Oc3ccccc3)cc2)cs1
CCCCCc1ccc(-c2ccc(C(=O)O)cc2)nc1
O=C(O)c1ccc(NC(=O)C2CCCCC2)cc1
COc1ccc(CNc2nnnn2C)cc1
O=C(Nc1nc(-c2ccc3c(c2)OCO3)cs1)c1ccncc1
CSc1cccc(NC(=S)N(C(C)C)C(C)c2ccccn2)c1 (configuration not stated)
COc1ccc(-n2c(C)cc(C(=O)CSc3nnc(-c4cccs4)o3)c2C)cc1
Cc1noc(C)c1COC(=O)c1cc2ccccc2cc1O
O=C1NC(=O)C2C1C(c1ccc([N+](=O)[O-])cc1)=NN2Cc1ccccc1 (configuration not stated)
N#Cc1nc(N)nc(N(c2ccccc2)c2ccccc2)n1
O=C(CN1CCN(C(=S)NC2CCCC2)CC1)Nc1ccc(Oc2ccccc2)cc1
Cn1c(=O)n(C)c2cc(S(=O)(=O)N3CCCc4ccccc43)ccc21
Cc1ccc(N)cc1-n1c(C)ccc1C
CCOC(=O)N1CC=C2C(C#N)=C(N)C(C#N)(C#N)[C@H](c3cccs3)[C@H]2C1
CCOC(=O)N1CCN(C(=O)c2ccc3c(c2)N(Cc2ccc(C)cc2)CCS3)CC1
CN1c2ccc(C=O)c3c(C=O)ccc(c23)N(C)C1(C)C
O=C(COC(=O)CCc1c[nH]c(=O)[nH]1)Nc1ccccc1Cl
CC1=NN(c2cccc(Cl)c2)C(=O)C12CC(C)=C(C)CS2 (configuration not stated)
COc1ccc(CN(C)C(=O)CC(c2ccccc2)c2ccccc2)cc1
Cc1ccc2c(c1)N(CC(=O)N1CCCc3ccccc31)C(=O)C(C)O2 (configuration not stated)
CN(C)c1cc[n+](Cc2ccccc2)cc1
O=C(COc1ccccc1)NCc1ccc2c(c1)OCO2
Cc1ccccc1-n1nnnc1SCCCC(=O)c1ccc(F)cc1
COc1ccc(CCC(=O)c2ccc(OC)cc2)cc1
c1ccc(-c2nnc(SCc3nc4ccccc4[nH]3)o2)cc1
Cc1ccc(-c2noc(CSc3nnnn3-c3ccccc3)n2)cc1
COc1ccc(OCC(=O)NCCc2ccc(S(N)(=O)=O)cc2)cc1
CCOC(=O)C(Sc1ncc(C#N)c(N)n1)C(C)C (configuration not stated)

inhibition, active:
O=C(CSCc1ccc(Cl)cc1)N1CCN(Cc2ccc3c(c2)OCO3)CC1 20%
O=C(Nc1ccccc1)c1ccccc1NC(=O)C(F)(F)F 26.5%
CCCc1cc(=S)n2c([nH]c3ccccc32)c1C#N 35.5%
COC(=O)c1ccc(COC(=O)c2c(C)nn(Cc3ccccc3Cl)c2Cl)o1 16%
Cc1ccc(NC(=O)C(C)c2cccc(C(=O)c3ccccc3)c2)cc1 (configuration not stated) 30.5%
CC(=O)c1c(C)[nH]c(C(=O)COC(=O)c2cccc(S(=O)(=O)N(C)c3ccccc3)c2)c1C 33.5%
COc1ccc2[nH]cc(/C=C(/C#N)S(=O)(=O)c3ccccc3)c2c1 28%
C=CCn1c(SCC(=O)Nc2nc3ccccc3s2)nnc1-c1ccccc1O 30.5%
Cn1c(CN2CCOCC2)nc2cc(NC(=O)c3ccc(Cl)cc3)ccc21 20%
Cc1ccc(NC(=O)CN(C)CC(=O)Nc2cccc(F)c2)cc1[N+](=O)[O-] 24.5%
N#CC1=C(SCc2ccccc2)NC(=O)C(C#N)C12CCCC2 (configuration not stated) 17.5%
CCc1cc2c(N3CCN(c4nnc(CC)s4)CC3)ncnc2s1 40%
COc1ccc(C(=O)NC2CCCc3c2cnn3-c2cccc(C)c2C)c(OC)n1 (configuration not stated) 65.5%
CC(C)(C)C(=O)/C(C#N)=C/c1ccc(O)cc1 23%
CC(=O)c1cc(CN2CCC(C(=O)Nc3cccc(-c4cscn4)c3)CC2)cs1 21.5%
O=C(NCCc1ccc2c(c1)OCCO2)c1cc2ccccc2o1 21%
C=CCSc1nsc(NC(=O)Nc2cccc(C(C)=O)c2)n1 53%
COc1ccc(NC(=O)C2=CC(c3ccc(OC)c(OC)c3)=NS(=O)(=O)N2C)cc1 27%
COc1ccc(S(=O)(=O)NCCCCOc2ccc(Cl)cc2)cc1 23.5%
Cc1[nH]n(-c2cccc(Cl)c2)c(=O)c1-c1ccc(Cl)cc1 24%
COc1cccc(CNS(=O)(=O)c2ccc3c(c2)CC(C)N3C(=O)C2CCC2)c1 (configuration not stated) 19.5%
Cc1ccc2c(c1)N(S(=O)(=O)c1cc(-c3cc(C)no3)ccc1C)CCO2 42.5%
Cc1nc2ccccc2cc1OCc1ccc(F)cc1 22.5%
CN(c1cccc(NC(=O)c2ccc(CN3CCc4ccccc4C3)cc2)c1)S(C)(=O)=O 20.5%
COc1cc(CC(=O)Nc2nc(-c3ccc(F)c(F)c3)cs2)cc(OC)c1OC 25.5%
CC1CCN(C(=O)c2ccc(CSc3ccc(Cl)cc3)cc2)CC1 50.5%
Cc1cc(C=O)c(C)n1-c1ccc(NC2CCCCC2)c([N+](=O)[O-])c1 23.5%
Cc1nc(C)c(-c2csc(NCCc3ccccc3)n2)s1 36%
O=C(Nc1cccc(S(=O)(=O)Nc2ccc(Cl)cc2)c1)c1ccc2c(c1)OCCO2 19%
CCOC(=O)C1CCN(c2ncnc3c2oc2ccc(Br)cc23)CC1 28%
Fc1ccc2[nH]c3c(N4CCSCC4)ncnc3c2c1 41.5%
Cc1ccc(F)cc1NC(=O)Cc1nn(C)c(=O)c2ccccc12 34.5%
CSc1nsc(NC(=O)Nc2ccccc2)n1 45%
Cc1ccc(-n2ncc3c(N4CCN(c5ccc(F)cc5)CC4)ncnc32)c(C)c1 28.5%
COC(=O)c1ccc(NC(=O)c2ccccc2NS(=O)(=O)c2ccccc2)cc1 29.5%
O=C(CNCCC1=CCCCC1)Nc1ccccc1N1CCCCCC1 19.5%
Cc1nc2c(C(=O)NCc3ccc4c(c3)OCO4)c[nH]n2c(=O)c1Cc1ccccc1F 18%
S=C(NCc1ccc(Cl)cc1)NC12CC3CC(CC(C3)C1)C2 46%
CCCOc1ccc(Cc2c(Cl)nc(SC)nc2NC)cc1 44.5%
Cc1cccc(-n2c(SCC(N)=O)nc3c(c2=O)C2(CCCCC2)Cc2ccccc2-3)c1 22%
CCN(CC)S(=O)(=O)c1ccc(N(C)Cc2ccc(C(F)(F)F)cc2)nc1 22%
S=C(NCC1CCCO1)N1CCN(c2ccc(Cl)c(Cl)c2)CC1 (configuration not stated) 21%
